In the library only some 12% were active in any assay of this set; here they are far more common.
Shiga inhibitor: A qHTS for Small Molecule Inhibitors of Shiga Toxin; Vero cells, Shiga toxin protein synthesis inhibition reporter; inhibition, % at 38.7 µM; 9.2% of 290,000 active; AID 2315, 2010; in the data active = inhibition mostly above about 28%, no sharp cut-off; inactive = mostly below about 43%; note: 0% is about no effect
LASV entry inh: qHTS for Inhibitors of binding or entry into cells for Lassa Virus. Lassa virus pseudotype entry inhibition, cell reporter. Potency, µM (titrated, usually from 37.9 µM), without a hit: at the highest dose activity change, negative = inhibition, actives largely listed as inhibitors. 1.2% of 300,000 active. AID 540256, 2011; calls by dose curve; tested in HEK293 cells; note: potency is the fitted concentration of half-maximal effect; % is set by controls: 0 for no effect and ±100 for the full control effect; nearly all actives have a fitted effect of over 50% in size
Cycloheximide cs: Cycloheximide Counterscreen for Small Molecule Inhibitors of Shiga Toxin; cell reporter, cycloheximide protein synthesis inhibition counterscreen; max response, %; 12% of 300,000 active; AID 2314, 2010; in the data active = max response mostly above about 13%, no sharp cut-off; inactive = mostly below about 14%; note: read at 38.3 µM for the half of the compounds with a filed dose; 0% is about no effect
MARV entry inh: qHTS for inhibitors of binding or entry into cells for Marburg Virus; Marburg virus pseudotyped entry inhibition, cell reporter; Potency, µM (series often up to 37.8 µM), for inactives: top-dose activity change, negative = inhibition, usual class: inhibitors; 1.8% of 300,000 active; calls by dose curve; tested in HEK293 cells; note: potency is the fitted concentration of half-maximal effect; % is set by controls: 0 for no effect and ±100 for the full control effect
* hit, by the source's call; [ ] = another dose, or the depositor's remark.

Results for COc1ccc(Cn2c(SCc3ccc(C)cc3)nc3cc(OC)c(OC)cc3c2=N)cc1Cl ?
Shiga inhibitor: -3; LASV entry inh: 10µM*; Cycloheximide cs: -2; MARV entry inh: 2.8µM*

Results for O=[N+]([O-])c1ccc(NCc2ccc(Cl)cc2)nc1 ?
Shiga inhibitor: 63*; LASV entry inh: -29%[46.1 µM]; Cycloheximide cs: 39*; MARV entry inh: inconclusive

What do the screens show for `CC(C)(C)SCCNC(=O)CN(c1ccccc1)S(=O)(=O)c1ccccc1`?
Shiga inhibitor: 1; LASV entry inh: inconclusive; Cycloheximide cs: -4; MARV entry inh: -20%

Results for c1ccc(-c2nc(NCc3cccnc3)c3oc4ccccc4c3n2)cc1 ?
Shiga inhibitor: -7; LASV entry inh: inconclusive; Cycloheximide cs: -2; MARV entry inh: inconclusive

Results for CCCCCCCN=CC1=C(O)CC(c2ccccc2)CC1=O (centres undefined) ?
Shiga inhibitor: -2; LASV entry inh: -7%; Cycloheximide cs: -3; MARV entry inh: 2%

Results for NC(=O)c1cccc(NC(=O)Nc2ccc(Cl)cc2)c1 ?
Shiga inhibitor: 22; LASV entry inh: 11%; Cycloheximide cs: 19*; MARV entry inh: -4%

Results for CCc1c2c(nc3ccc4c(c13)OCCO4)-c1nc3ccccc3c(=O)n1C2 ?
Shiga inhibitor: -1; Cycloheximide cs: -8

What do the screens show for `CC(=O)N1CCOc2cc(S(=O)(=O)NCc3ccc(C)cc3)c(Cl)cc21`?
LASV entry inh: -23%[46.1 µM]

Results for Cc1cccc(NC(=O)c2cc(=O)c3ccccc3o2)n1 ?
Shiga inhibitor: 56; LASV entry inh: 12%; Cycloheximide cs: 24*; MARV entry inh: 16%

Results for CSc1ccccc1OCc1cc(C(=O)N2CCN(C3CCCC3)C(=O)C2)no1 ?
Shiga inhibitor: 41*; LASV entry inh: 1%; Cycloheximide cs: 54*; MARV entry inh: 3%

Results for N#C/C(=C\c1ccc(OCCN2CCOCC2)cc1)C(=O)Nc1ccccc1 ?
Shiga inhibitor: 17; LASV entry inh: 2%; Cycloheximide cs: 20*; MARV entry inh: 19%

Results for COC(=O)c1ccccc1NC(=S)N(Cc1ccc2c(c1)OCO2)Cc1cc2cccc(C)c2[nH]c1=O ?
Shiga inhibitor: -12; LASV entry inh: inconclusive; Cycloheximide cs: -7; MARV entry inh: inconclusive

What do the screens show for `O=C1C(=O)N(c2nccs2)C(c2ccccc2F)/C1=C(\O)c1ccc2c(c1)OCCO2` (centres undefined)?
Shiga inhibitor: 33; Cycloheximide cs: 32*

Results for COc1ccc(CNC(=O)CSc2nc3ccc(OC)cc3[nH]2)cc1 ?
Shiga inhibitor: -2; LASV entry inh: 0%[46.1 µM]; Cycloheximide cs: 1; MARV entry inh: -12%[46.1 µM]

What do the screens show for `Cc1ccc(-c2nc3cccnc3s2)cc1NS(C)(=O)=O`?
Shiga inhibitor: 62*; Cycloheximide cs: 33*

Results for O=C(Nc1ccc(COc2ccccc2)cc1)Nc1cccc(C(=O)O)c1 ?
Shiga inhibitor: 20; Cycloheximide cs: 17*

What do the screens show for `CCOC(=O)C1=C(C)NC(=NC)SC1c1ccccc1` (centres undefined)?
Shiga inhibitor: 11; LASV entry inh: 15%; Cycloheximide cs: 9; MARV entry inh: 1%[46.1 µM]

Results for CCCCN(C)CCCNC(=O)c1ccc2nc(N3CCCCC3)sc2c1 ?
MARV entry inh: -6%[46.1 µM]

What do the screens show for `CC1=NN(c2ccccc2)C(=O)C1/C=C1\NC(=S)NC1=O` (centres undefined)?
Shiga inhibitor: 20; Cycloheximide cs: -3; MARV entry inh: -29%[46.1 µM]

How did O=C(CSc1ccccc1)Nc1ccc(N2CCN(c3ccccc3)CC2)c(F)c1 do in these assays?
Shiga inhibitor: -17; LASV entry inh: 5%; Cycloheximide cs: -5; MARV entry inh: -3%

Results for O=C(Nc1ccccc1)C1=C[C@H](c2ccc3c(c2)OCO3)C[C@H](OCCCCO)O1 ?
Shiga inhibitor: 117*; Cycloheximide cs: 47*

Results for CC(=O)NC(CC(=O)Nc1ccc2c(c1)OCCO2)c1ccccc1 (centres undefined) ?
Shiga inhibitor: 52; LASV entry inh: 0%[46.1 µM]; Cycloheximide cs: 20*; MARV entry inh: 14%[46.1 µM]

How did COC(=O)N1[C@H](C)C=C[C@]1(Cc1ccccc1)C(=O)O do in these assays?
Shiga inhibitor: 9; LASV entry inh: 8%; Cycloheximide cs: -4; MARV entry inh: 17%

How did COc1ccc(NC(=O)c2ccc(Oc3ncccn3)cc2)cc1 do in these assays?
Shiga inhibitor: 57*; LASV entry inh: -1%[46.1 µM]; Cycloheximide cs: 22*; MARV entry inh: 24%[46.1 µM]

What do the screens show for `Cc1ccc(NC(=S)Nc2ccccn2)cc1C`?
Shiga inhibitor: 85*; Cycloheximide cs: 65*

Results for Cc1ccc(C(=O)Nc2ccc(C(=O)N/N=C/c3c[nH]c4ccccc34)cc2)cc1 ?
Shiga inhibitor: -6; LASV entry inh: -23%; Cycloheximide cs: 12; MARV entry inh: -2%

Results for COC(=O)C1=C(C)NC(=O)/C1=C\c1cc(C)n(-c2ccccc2)c1C ?
Shiga inhibitor: 102*; LASV entry inh: inconclusive; Cycloheximide cs: 35*; MARV entry inh: 7.9µM*

What do the screens show for `O=[N+]([O-])c1ccccc1N/N=C/c1ccccc1`?
Shiga inhibitor: 62*; Cycloheximide cs: 35*

How did COc1cc(/C=C/C(=O)c2ccc3c(c2)OCCO3)cc(OC)c1OC do in these assays?
Shiga inhibitor: 4; Cycloheximide cs: -1

Assay outcomes from PubChem.
